In PubChem BioAssay (EPA / NIEHS):
Values joined by “and” are separate entries in the source; they are usually repeats but may differ in a detail not shown here. Equal entries are not always repeated. Active and inactive are the calls of the source. The calls were made as follows: active = hit-call score of the fitted dose curve at least 0.9, where 1 is the maximum; inactive = score below 0.9.

Read-out: KRT18 (gene 3875)
Experiment: BSK_BF4T_Keratin818: BioMAP Diversity Plus: BF4T Assay for Keratin 818 Biomarker Activity (AID 2284266)
Conditions: primary human bronchial epithelial cells with fibroblasts
Description: BSK_BF4T is a cell-based, multiplexed-readout assay that uses bronchial epithelial cells and dermal fibroblasts, a human vascular primary cell, with measurements taken at 24 hours after chemical dosing in a microplate: 96-well plate.BSK_BF4T_Keratin818 is an assay component measured in the BSK_BF4T assay. It measures Keratin 8/18 antibody related to regulation of gene expression using ELISA technology.Data from the assay component BSK_BF4T_Keratin818 was analyzed at the endpoint, BSK_BF4T_Keratin818, in the positive analysis fitting direction relative to DMSO as the negative control and baseline of activity. Using a type of binding reporter, gain or loss-of-signal activity can be used to understand protein changes. To generalize the intended target to other relatable targets, this assay endpoint is annotated to the 'cell adhesion molecules' intended target family, where the subfamily is 'keratin'.
The levels of cell surface (or secreted, indicated by the prefix "s") biomarker endpoints were measured by ELISA. Overt cytotoxicity to cells in confluent adherent cultures (all systems other than the BT system) was assessed by measuring total protein levels using sulforhodamine B (SRB) staining in parallel cultures at the time of biomarker measurements, indicated as SRB endpoints. For proliferation assays for adherent cell types, individual cell types are cultured at sub-confluence and relative cell numbers quantified by SRB staining at time points optimized for each system (48 h: 3C and CASM3C systems; 72 h: BT and HDF3CGF systems; 96 h: SAg system). SRB was performed by staining cells with 0.1% SRB after fixation with 10% TCA and reading wells at 560 nm.Viability and proliferation of PBMC (T cells) was quantified by Alamar Blue reduction for the SAg and BT systems. For PBMC viability (referred to as PBMC Cytotoxicity within the assay endpoint names), cells were plated (75,000/well in a 96-well plate) and then chemical samples added for 1 h before addition of activators, SEB and TSST-1 (20 ng/mL final concentration each). Cells were incubated for 90 h. Then, Alamar Blue (20 uL/well) (Invitrogen, Cat DAL1100) was added for 6 h, and the plates were read with a fluorescence microplate reader at 546/580 nm (excitation/emission). For PBMC proliferation, cells were plated and activated as above but incubated for only 16 h prior to addition of Alamar Blue. Plates were read after 6 h.

SMILES | AC50 | outcome
O=C(CC(=O)C(F)(F)C(F)(F)C(F)(F)F)c1cccs1 | 23.1 µM (active) and 28 µM (active) | 
O=C(O)C(F)(F)OC(F)(F)C(F)(F)OC(F)(F)C(F)(F)OC(F)(F)C(F)(F)C(F)(F)C(F)(F)F | 14.6 µM (active) and 7.97 µM (active) | 
O=P(O)(O)CCC(F)(F)C(F)(F)C(F)(F)C(F)(F)C(F)(F)C(F)(F)F |  | inactive
OCC(F)(F)C(F)(F)C(F)(F)C(F)(F)C(F)(F)C(F)(F)C(F)(F)C(F)(F)C(F)(F)C(F)(F)C(F)(F)F |  | inactive
CN(CCO)S(=O)(=O)C(F)(F)C(F)(F)C(F)(F)C(F)(F)C(F)(F)C(F)(F)C(F)(F)C(F)(F)F |  | inactive
C=CC(=O)OCCC(F)(F)C(F)(F)C(F)(F)C(F)(F)C(F)(F)C(F)(F)C(F)(F)C(F)(F)F |  | inactive
O=P(O)(O)CCC(F)(F)C(F)(F)C(F)(F)C(F)(F)C(F)(F)C(F)(F)C(F)(F)C(F)(F)F |  | inactive
O=C(O)CCC(F)(F)C(F)(F)C(F)(F)C(F)(F)C(F)(F)C(F)(F)F |  | inactive
CN(Cc1cnc2nc(N)nc(N)c2n1)c1ccc(C(=O)N[C@@H](CCC(=O)O)C(=O)O)cc1 |  | inactive
O=C(O)CCC(F)(F)C(F)(F)C(F)(F)C(F)(F)C(F)(F)F |  | inactive
O=S(=O)(O)C(F)(F)C(F)(F)C(F)(F)C(F)(F)C(F)(F)C(F)(F)C(F)(F)C(F)(F)C(F)(F)C(F)(F)F |  | inactive
